Measured values published in ChEMBL document CHEMBL3988442, “University of Dundee, Small-Polar-MMV Screening Library” (2021).
In all, about 66,000 compounds went through this assay and about 960 (1.5%) showed an effect of 50% or more. This is one part of a sample in which strong results are shown more often than they occur.

Test system: Trypanosoma brucei
Assay: Trypanosoma brucei 72 hour study
Format: functional, organism-based
Parameters: scale not given: in the data most compounds retested in dose-response had high values

`CN1CCN(S(=O)(=O)c2cccnc2)c2cnccc21` was tested, and the “Percent Effect” value (30.3 µM, […]) was -3.164%.

With `CO[C@H]1CCN(c2nnc(C)s2)C[C@@H]1Cc1ccccc1.O=C(O)C(F)(F)F` the “Percent Effect” value (30.3 µM, […]) was 12.72%.

In the case of `CC(C)CNC(=O)[C@H]1CCS(=O)(=O)[C@@H]2CN(Cc3ccc(Cl)cc3)C[C@H]12.O=C(O)C(F)(F)F`, the “Percent Effect” value (30 µM, 30.03 µM) is reported as 63.22%.

In the case of `CN(C)C(=O)COC[C@H]1CC[C@@H]2[C@@H](CCN2Cc2ccco2)O1.O=C(O)C(F)(F)F`, the “Percent Effect” value (30 µM, 30.03 µM) is reported as -23.12%.

In the case of `CCOc1cc2c(cc1CNC(Cc1cccs1)c1nccs1)OCO2.Cl` (stereo not drawn), the “Percent Effect” value (30.3 µM, […]) is reported as -21.18%.

In the case of `CC(C)c1nnc2ccc(N3CCCC(C(=O)Nc4nccs4)C3)nn12` (stereo not drawn), the “Percent Effect” value (30 µM, 30.03 µM) is reported as -31.38%.

`O=C(C1CCCC1)N1CCC2(CC1)COCCN2CC1CC1.O=C(O)C(F)(F)F` was tested, and the “Percent Effect” value (30.3 µM, […]) was -13.33%.

In the case of `CCN1CCC2(CC1)CC(NCc1ccncc1)c1ccccc1O2.O=C(O)C(F)(F)F.O=C(O)C(F)(F)F.O=C(O)C(F)(F)F` (stereo not drawn), the “Percent Effect” value (30 µM, 30.03 µM) is reported as 1.43%.

With `O=C(CN1CCC(c2ccnn2CCO)CC1)NCc1ccco1` the “Percent Effect” value (10 µM) was -47.08%.

For `O=C(O)C(F)(F)F.O=C(c1ccno1)N1CC[C@@H]2O[C@H](COCCN3CCCC3)CC[C@@H]21`, the “Percent Effect” value (30 µM, 30.03 µM) was 39.45%.

With `CCCN(Cc1cnc2ccccc2n1)Cc1ccccc1OC` the “Percent Effect” value (30.3 µM, […]) was 99.59%.

With `CCCN(Cc1ccccn1)Cc1ccccc1OC` the “Percent Effect” value (30.3 µM, […]) was -7.297%.

In the case of `CCCN(Cc1nc2ccccc2[nH]1)Cc1ccccc1OC`, the “Percent Effect” value (30.3 µM, […]) is reported as 15.38%.

`Cc1cccc(CN2CCn3cc(Cn4cccn4)nc3C2)n1.O=C(O)C(F)(F)F.O=C(O)C(F)(F)F.O=C(O)C(F)(F)F` was tested, and the “Percent Effect” value (30 µM, 30.03 µM) was -12.32%.

In the case of `O=C(O)C(F)(F)F.O=C(c1cnccn1)N1CCOC2(CCCN(c3ncccc3F)C2)C1` (stereo not drawn), the “Percent Effect” value (30.3 µM, […]) is reported as -33.25%.

For `O=C(O)C(F)(F)F.O=C(c1ccnnc1)N1CC[C@]2(C[C@H](Oc3ncccc3F)CO2)C1`, the “Percent Effect” value (30 µM, 30.03 µM) was -5.807%.

In the case of `COc1ccc(CNC(=O)Nc2ccc(S(=O)(=O)C(F)F)cc2)cc1`, the “Percent Effect” value (30 µM, 30.03 µM) is reported as -8.777%.

`Cn1ccc(CNC(=O)Nc2ccc(S(=O)(=O)C(F)F)cc2)c1` was tested, and the “Percent Effect” value (30 µM, 30.03 µM) was -7.299%.

In the case of `CN(C)c1ccc(CNC(=O)Nc2ccc(S(=O)(=O)C(F)F)cc2)cc1`, the “Percent Effect” value (30 µM, 30.03 µM) is reported as 71.22%.

`COCCNC(=O)CN1CCN(c2nc(C)cs2)CC1` was tested, and the “Percent Effect” value (10 µM) was -57.99%.

For `CC(C)C(=O)Nc1ccc(Oc2ccc3c(c2)OCO3)nc1`, the “Percent Effect” value (30 µM, 30.03 µM) was -14.33%.

In the case of `CCC(=O)NCCCn1c(-c2cccnc2C)cc2cccnc21.Cl`, the “Percent Effect” value (30.3 µM, […]) is reported as -13.2%.

For `COCCN(Cc1cccs1)C(=O)c1ccc(=O)n(C)c1`, the “Percent Effect” value (30.3 µM, […]) was -3.424%.

With `CN(Cc1cccs1)C(=O)c1ccc(=O)n(C)c1` the “Percent Effect” value (30.3 µM, […]) was 98.98%.

`CCN(Cc1cccs1)C(=O)c1ccc(=O)n(C)c1` was tested, and the “Percent Effect” value (30.3 µM, […]) was -2.313%.

`Cc1cc(=O)n(CC(=O)Nc2ccc(Cl)cc2)nc1C` was tested, and the “Percent Effect” value (30 µM, 30.03 µM) was -26.52%.

`COc1ccc(NC(=O)Cn2nc(C)c(C)cc2=O)cc1` was tested, and the “Percent Effect” value (30 µM, 30.03 µM) was -33.88%.

`CC(=O)c1c(C)nn(CC(=O)Nc2ccc(F)cc2)c1C` was tested, and the “Percent Effect” value (30.3 µM, […]) was -35.96%.

`CC(=O)c1c(C)nn(CC(=O)Nc2ccc(Br)cc2)c1C` was tested, and the “Percent Effect” value (30.3 µM, […]) was 101.3%.

In the case of `COc1ccc(NC(=O)Cn2nc(C)c(C(C)=O)c2C)cc1`, the “Percent Effect” value (30.3 µM, […]) is reported as 101.9%.

In the case of `COc1ccc(NC(=O)Cn2nc(C)c(C)cc2=O)cc1OC`, the “Percent Effect” value (30.3 µM, […]) is reported as -10.01%.

`Cc1ccc(Nc2nccc(C3CCN(CC(N)=O)C3)n2)nc1` (stereo not drawn) was tested, and the “Percent Effect” value (30.3 µM, […]) was -50.23%.

For `O=C(O)C(F)(F)F.O=C(c1ccccc1)N1CCC[C@]2(C[C@@H](OCc3ccccn3)CO2)C1`, the “Percent Effect” value (30.3 µM, […]) was -136.6%.

In the case of `O=C(C1CC1)N1CCCC1c1nnc2n1CCCCC2` (stereo not drawn), the “Percent Effect” value (30 µM, 30.03 µM) is reported as -31.5%.

With `CN(C)C(=O)CN1CCn2cc(Cn3cccn3)nc2C1.O=C(O)C(F)(F)F.O=C(O)C(F)(F)F` the “Percent Effect” value (30 µM, 30.03 µM) was -43.32%.

With `CCNc1cc2c(nn1)CCN(C(=O)c1cc3cccc(C)c3o1)C2` the “Percent Effect” value (10 µM) was -32.26% and the “Percent Effect” value (30.3 µM, […]) was 29.79%.

With `CC(C)CN1Cc2nc(N3CCCC(C)C3)ncc2C1=O` (stereo not drawn) the “Percent Effect” value (30 µM, 30.03 µM) was -5.722%.

`Cl.Cl.O=C(CN1CCN(CC(O)C2CC2)CC1)NCc1ccccc1Cl` (stereo not drawn) was tested, and the “Percent Effect” value (30.3 µM, […]) was -15.94%.

In the case of `COc1ccc(C(=O)NCCCOC(C)c2ccccc2)c(OC)c1` (stereo not drawn), the “Percent Effect” value (30.3 µM, […]) is reported as 17.87%.

`OC(CNc1ncnc2c1CCNCC2)C(F)(F)F` (stereo not drawn) was tested, and the “Percent Effect” value (30 µM, 30.03 µM) was -18.54%.

In the case of `OC(CNc1nc(C2CCCC2)nc2c1CCNCC2)C(F)(F)F` (stereo not drawn), the “Percent Effect” value (30 µM, 30.03 µM) is reported as 99.48%.

`Cc1nc2c(c(NCC(O)C(F)(F)F)n1)CCNCC2` (stereo not drawn) was tested, and the “Percent Effect” value (30 µM, 30.03 µM) was -77.95%.

With `N#Cc1cccc(CN2CCC3(CC2)CC(c2ccncc2)C(=O)N3)c1.O=C(O)C(F)(F)F.O=C(O)C(F)(F)F` (stereo not drawn) the “Percent Effect” value (30 µM, 30.03 µM) was 43.46%.

`CCOc1ncccc1NC(=O)c1ccc(C)s1` was tested, and the “Percent Effect” value (30 µM, 30.03 µM) was -25.8%.

`CCOc1ncccc1NC(=O)c1cc(C)sc1C` was tested, and the “Percent Effect” value (30 µM, 30.03 µM) was -36.47%.

In the case of `CCOc1ncccc1NC(=O)c1cc(C)c(C)s1`, the “Percent Effect” value (30 µM, 30.03 µM) is reported as 63.47%.

In the case of `COC(=O)Cn1c(=O)nc2n1C(=O)N(c1cccc(Cl)c1)C2`, the “Percent Effect” value (30 µM, 30.03 µM) is reported as -8.775%.
